Five molecules from PubChem BioAssay AID1346378 (National Center for Advancing Translational Sciences (NCATS), 2018) can be followed below.

About 540 (0.13%) of roughly 420,000 compounds were called active. This is one part of a sample in which actives are shown more often than they occur. A number with no mark means an inactive call. Cut-off read from the data, not from the text of the source: active = activity change below about -50%; inconclusive = mostly about -30% to -49%; inactive = weaker than that.

Sequence of Phosphatidylinositol 4-kinase type 2-alpha (Homo sapiens) (Q9BTU6 whole entry, looked up): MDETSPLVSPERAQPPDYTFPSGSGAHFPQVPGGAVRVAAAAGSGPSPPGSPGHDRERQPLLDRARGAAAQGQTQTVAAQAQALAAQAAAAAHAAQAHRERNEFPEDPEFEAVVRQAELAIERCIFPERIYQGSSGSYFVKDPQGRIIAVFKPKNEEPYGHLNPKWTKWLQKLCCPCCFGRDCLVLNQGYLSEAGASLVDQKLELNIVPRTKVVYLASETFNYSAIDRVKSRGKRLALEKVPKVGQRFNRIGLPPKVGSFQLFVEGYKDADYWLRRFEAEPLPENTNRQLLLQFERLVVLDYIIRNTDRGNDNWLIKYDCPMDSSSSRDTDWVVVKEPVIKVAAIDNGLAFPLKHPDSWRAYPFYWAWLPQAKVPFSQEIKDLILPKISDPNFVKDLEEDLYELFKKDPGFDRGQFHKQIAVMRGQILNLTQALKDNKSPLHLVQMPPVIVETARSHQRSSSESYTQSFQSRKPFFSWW

The target in the test is Phosphatidylinositol 4-kinase type 2-alpha (Homo sapiens) (UniProt Q9BTU6). In words: qHTS for small molecular inhibitors of PI4K2A.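 For activity change, negative = inhibition: -100% = wells without enzyme as full effect.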 Particulars: purified PI4K2A, ADP-Glo luminescence, 1 h; at 76.9 µM, active compounds read low. An excerpt:
The phosphatidylinositol 4-phosphate (PI4P) is emerging as a key regulator of lipid transfer in ER-membrane contact sites. The four different phosphatidylinositol 4-kinase (PI4K) enzymes generate PI4P in different membrane compartments supporting distinct cellular processes many of which are crucial for the maintenance of cellular integrity but also hijacked by intracellular pathogens. The goal of this screening project is to search for small molecular inhibitors of PI4K2A based on a high throughput screening strategy.The ADP-Glo assay was used as a starting point to develop a miniaturized version for HTS applications. To implement the HTS screen, the PI4K ADP-Glotrade mark Kinase assay (Promega, V9102) was miniaturized for the 1536-well format used at NCGC.
For the robotic screening, the ADP-Glo assay using the ADP-Glotrade mark Kinase Assay kit from Promega was miniaturized and optimized on 1536-well white solid bottom plates (Greiner Bio-one). The substrate, 1.2 mM PI, prepared in the assay buffer (40mM Tris pH7.5, 20mM MgCl2, 1mM EGTA, 0.4% Triton X-100, 0.5mM DTT, 0.5mg/ml BSA) and PI4K2A enzyme, diluted also in the assay buffer to 4ug/mL, were dispensed onto the plates in equal volumes (1microl/well), pinned with 23 nL/well tested compounds or control followed by dispensation of 1microl/well 300microM ATP. The plates were incubated for one hour. Then, 2 µL/well of ADP-Glo reagent was added and incubated for 40 minutes. Next, 4microL/well of Kinase Detection Buffer was added to the plates and incubated for additional 40 minutes. All incubation steps were performed at ambient temperature. The resulting luminescence signal was measured on Viewlux plate reader (PerkinElmer). Adenosine, a partial non-specific inhibitor, was used as a positive control at 100microM final concentration to assess the assay's quality and plate-to-plate reproducibility. We also used "no enzyme" control to gauge the assay's maximal potential inhibition (IC100).
As to `C=CCN1C(=O)NC(=O)/C(=C/c2ccc(OCC(=O)Nc3ccc(C)cc3)cc2)C1=O`, the activity change, negative = inhibition was -53.5% (active).

For `CCCOC(=O)c1cncn1C(C)c1ccccc1` (stereo not given), the activity change, negative = inhibition is -0.694%.

Take `C=CCN(CC=C)C(=O)Nc1ccc(OCC)cc1`: the activity change, negative = inhibition is 7.59%.

Regarding `CO[C@]12CC[C@@]3(C[C@@H]1[C@](C)(O)C(C)(C)C)[C@@H]1Cc4ccc(O)c5c4[C@@]3(CCN1CC1CC1)[C@H]2O5`, the activity change, negative = inhibition result was “inactive”.

Turning to `CCC(=O)c1ccc(OCC(=O)N2CCN(CC(=O)Nc3ccc(C)cc3)CC2)cc1`, the activity change, negative = inhibition is -4.83%.
